These results are taken from ChEMBL document CHEMBL3433997, “St. Jude Leishmania screening dataset” (2016).

Molecules are shown by their SMILES.

The assay concerns the target Glucose transporter (Leishmania mexicana) (UniProt O61059). The assay is described as follows: ST_JUDE_LEISH: Cytotoxicity at 2uM final concentration against transgenic Leishmania Mexicana promastigotes LmGT2 that are glucose transport deficient and complemented with the L. Mexicana glucose transporter 2. Activity is measured by DNA content using SYBR green in vitro. It is filed as functional.
Turning to `CCCN(CCC)C(=O)c1cc(C(=O)N[C@@H](Cc2ccccc2)[C@H](O)CNC(C)(C)c2cccc(C(F)(F)F)c2)cc(N2CCCCS2(=O)=O)c1`, the inhibition is -1.54%.
Regarding `N#CCCN1CCN(Cc2ccc(-c3ccc(-c4nc5cc(F)ccc5[nH]4)s3)cc2)CC1`, the inhibition came out at 4.14%.
Under `Cc1cc(N2CCCN(C)CC2)nc(Nc2ccc(Br)cc2)n1` stands 1.6%.
The value for `CCCCCN1CCC(NS(=O)(=O)c2cccc(C(=O)Nc3ccc(C(F)(F)F)cc3)c2)C1` (stereo not given) was 1.9%.
Under `COC(=O)C(NC(=O)NC1CCN(c2ccnc(Nc3ccc(F)cc3)n2)C1)c1ccccc1` (stereo not given) stands -2.66%; under `CCOc1ccc(C2CCN(CCN3CCC(NC(=O)c4ccc(-c5ccc(C(F)(F)F)cc5)cc4)CC3)CC2)c(OCC2CC2)c1`, 2.81%.
Regarding `CCOCc1cnc(C)nc1NCC(=O)c1c(C)[nH]c2cc(C)ccc12`, the inhibition is -0.44%.
The value for `c1ccc(-c2nnc(-c3ccccn3)nc2NC2CCCCC2)cc1` was 71.2%; that for `O=C(Nc1ccccc1)N(Cc1cccc(-c2cccc(CNCc3ccc4c(c3)OCO4)c2)c1)C1CCN(Cc2ccccc2)CC1` was 2.79%.
Under `Cn1nc(-c2ccc(Cl)cc2)c2cc(C(=O)NCCN3CCOCC3)sc21` stands -0.52%; under `c1ccc(CCNCc2ccc(-c3cccc(CNc4ccc5ncccc5c4)c3)cc2)cc1`, 11.3%; under `Cc1ccc(CN2CCCN(Cc3cccc(NC(=O)c4cc5ccccc5s4)c3)CC2)cc1C`, -0.17%.
On to `Cc1cc(C)c(NC(=O)NC2CCN(CCCCCNC(=O)/C=C/c3ccc(Cl)c(Cl)c3)CC2)c(C)c1`, for which the inhibition came to 3.81%.
The value for `COc1cc2ccccc2cc1CCNCCCCNCCc1cc2ccccc2cc1OC` was 104%; that for `COc1ccc2nccc([C@@H](O)CN3CCC(NC(=O)c4ccc(OC)c(N)c4)CC3)c2c1` was 11.5%.
As to `CC[C@H](C)CNC(=O)c1ccnc(-c2cccc(CN3CCC(N4CCCC4)CC3)c2)c1`, the inhibition is 0.7%.
Regarding `O=C(Nc1ccc(-c2nc3ccccc3[nH]2)cc1)c1cccc([N+](=O)[O-])c1`, the inhibition was -1.09%.
Under `CCCNS(=O)(=O)c1ccc(NC(=O)C(C)Oc2ccc([N+](=O)[O-])cc2)cc1` (stereo not given) stands -4.88%; under `COc1ccc(CNC(=O)c2cnc3c(O)cccc3c2Nc2cccc(NC(=O)c3ccc(-c4ccccc4)cc3)c2)cc1`, 64.3%; under `CC(=O)Nc1cccc(C(=O)Nc2ccc(-c3cccc(-c4nc5cccc(C)c5[nH]4)c3)cc2)c1`, 0.36%.
Under `CC(=O)N(C)C1CCN(Cc2cccc(-c3ccc(-c4nc5cc(C(F)(F)F)ccc5[nH]4)cc3)c2)C1` (stereo not given) stands 3.1%; under `CCn1cc2c3c(cc(C(=O)N[C@@H](Cc4ccccc4)[C@H](O)CNC4CCOCC4)cc31)N(C)S(=O)(=O)CC2`, 4.85%.
The value for `CCN(CC)c1cc(C)c2cc(NC(=O)c3cc(=O)c4ccccc4o3)ccc2n1` was 1.71%; that for `Cc1nc(-c2ccc(-c3ccc(NC(=O)c4coc5ccc(N6CC(C)NC(C)C6)cc45)cc3)c(C)c2)no1` (stereo not given) was 6.24%.
In the case of `CC(CN1CCN(C)CC1)C(=O)Nc1cccc(-c2ccc(-c3nc4ccccc4[nH]3)s2)c1` (stereo not given), the inhibition was -3.97%.
Under `CCCNCc1ccc(-c2ccc(CN(CCOC)C(=O)c3ccccc3)cc2)nc1` stands 1.11%; under `CCCCCN1CCN(Cc2cccc(NC(=O)c3ccc(Cl)c(Cl)c3)c2)CC1`, 1.32%; under `Cc1ccc(C(=O)NCC2CCN(c3ccc(C(F)(F)F)cc3NC(=O)c3ccco3)CC2)cn1`, 3.12%.
The value for `Nc1ccc(-c2ccc3ccnc(N)c3c2)cc1` was 1.39%; that for `CN1CCC(Oc2cc(NC(=O)Nc3ccc(-c4ccncc4)c(Cl)c3)ccc2Cl)CC1` was 9.26%.
The value for `N=C1NC(=N)N(OCCCCCCON2C(=N)NC(=N)NC2C=Cc2ccccc2)C(C=Cc2ccccc2)N1` (stereo not given) was 10.7%; that for `O=C(/C=C/c1ccccc1Cl)Nc1ccc(Br)c(OCCN2CCC(O)(c3ccccc3)CC2)c1` was -0.34%.
In the case of `O=C(Cc1ccccn1)Nc1cccc(-c2cccc(-c3nc4cc(C(F)(F)F)ccc4[nH]3)c2)c1`, the inhibition is -0.1%.
Under `CCc1c(CCNCCCCCCNCCc2ccc(Br)cc2)ccc(O)c1O` stands 1.12%; under `NC(=O)c1ccc(NC(=O)CN(Cc2ccc(Cl)cc2)S(=O)(=O)c2ccccc2)cc1`, 7.46%; under `CNCCNCc1ccc(-c2ccc(-c3nc4cc(C(F)(F)F)ccc4[nH]3)cc2)cc1`, 2.46%.
The value for `Cc1c[nH]c2ccc(/C=C/C(=O)NC3CCC(CCN4CCc5ccc(C#N)cc5CC4)CC3)cc12` (stereo not given) was 0.32%.
Consider `CC1CN(c2nc(NCCc3ccc(O)cc3)nc(NCc3ccccc3-c3ccc(C(F)(F)F)cc3)n2)CC(C)N1` (stereo not given), for which the inhibition amounted to 6.55%.
The value for `O=[N+]([O-])c1ccccc1/C=N/Nc1ccnc2cc(Cl)ccc12` was 3.41%; that for `NC1=NC(CCc2ccccc2)N(c2ccc(Cl)cc2)C(N)=N1` (stereo not given) was 1.06%.
